Source: PubChem
Sfp PPTase inh: inhibitors of Bacillus subtilis Sfp phosphopantetheinyl transferase; Q9F4F7; Biochemical Sfp PPTase activity, qHTS; Potency, µM, hits mostly inhibitors; actives 3.5% (n = 310,000); AID 1490;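 also: the enzyme is Sfp with the accession as filed and its product quenches rhodamine fluorescence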
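Sfp 15 nM + cpd, 15 min RT; start w/ rhodamine-CoA 5 uM, BHQ-2-YbbR 12.5 uM (final); 50 mM Hepes pH 7.6, 10 mM MgCl2, 0.01% NP-40, 0.01% BSA; read 525/598 nm at 0 and 30 min.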
Tau FP inhib: inhibitors of human tau fibril formation | AID 1468 | actives 0.39% (n = 280,000) | Potency, µM (titrated, usually from 57.7 µM), actives largely listed as inhibitors | K18 P301L tau heparin fibrillization, Alexa594 FP, 6 h; also: nearly all actives have a fitted effect of over 55% in size
Target sequence (P10636 561-689 P618L limits assumed): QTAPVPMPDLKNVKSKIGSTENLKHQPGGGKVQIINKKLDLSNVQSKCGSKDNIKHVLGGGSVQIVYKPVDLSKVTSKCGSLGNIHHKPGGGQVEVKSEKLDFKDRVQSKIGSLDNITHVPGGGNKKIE
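Human K18 P301L fragment (15 uM unlabeled plus 0.24 uM Alexa 594-labeled) in 100 mM sodium acetate pH 7 with compound, aggregation induced by 20 uM heparin for 6 hr at 37 C. ThT (30 uM) added for 1 hr, then Alexa 594 FP read.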
Tau fluor cs: counter-screen for tau fibril formation inhibitors; tau K18 P301L Alexa594 fluorescence, heparin fibrillization; Potency, µM (series often up to 57.7 µM); actives 0.93% (n = 280,000); AID 1463; also: nearly all actives have a fitted effect of over 55% in size
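Human K18 P301L tau (15 uM unlabeled plus 0.24 uM Alexa 594-labeled, final) in 100 mM sodium acetate pH 7 was mixed with compound and 20 uM heparin and incubated 6 hr at 37 C.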
VDR inhibitor: vitamin D3 receptor (human) inhibition. VDR-SRC2-3 peptide fluorescence polarization, 2 h. Potency, µM, most hits filed as inhibitors. P11473. actives 0.93% (n = 400,000)
Target sequence (P11473 whole entry, looked up): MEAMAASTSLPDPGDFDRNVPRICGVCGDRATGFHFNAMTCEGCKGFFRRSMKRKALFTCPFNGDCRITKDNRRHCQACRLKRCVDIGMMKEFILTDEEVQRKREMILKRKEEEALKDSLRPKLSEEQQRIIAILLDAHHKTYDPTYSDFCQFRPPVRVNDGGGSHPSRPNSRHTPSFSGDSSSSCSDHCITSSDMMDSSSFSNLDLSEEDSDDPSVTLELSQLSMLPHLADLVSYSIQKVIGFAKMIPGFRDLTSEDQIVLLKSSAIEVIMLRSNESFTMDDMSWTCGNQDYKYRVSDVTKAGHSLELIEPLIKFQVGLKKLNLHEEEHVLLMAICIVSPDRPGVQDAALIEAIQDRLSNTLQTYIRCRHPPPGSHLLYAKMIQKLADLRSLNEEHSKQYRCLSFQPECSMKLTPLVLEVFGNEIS
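Two reagent solutions held at 4 deg C in the dark were dispensed, compounds pinned at 23 nl, and the mixture incubated 2 h at room temperature. Read-out: fluorescence polarization of VDR–SRC2-3 peptide binding.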
Tau ThT inhib: tau fibrillization inhibition (ThT binding) | recombinant tau K18 P301L (four-repeat tau fragment), heparin-induced fibrillization, ThT fluorescence | AID 1460 | Potency, µM (series often up to 57.4 µM), actives largely listed as inhibitors | actives 2.1% (n = 270,000) | P10636; also: nearly all actives have a fitted effect of over 55% in size
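Heparin-induced (20 uM) aggregation of recombinant human K18 P301L tau, 15 uM unlabeled with 0.24 uM labeled, pH 7 acetate buffer, 6 hr at 37 C with compound. Fibrils quantified by 30 uM ThT fluorescence after 1 hr ambient incubation.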
PLK1 PBD block: inhibitors of human PLK1 polo-box domain binding. P53350. Plk1 PBD binding of FITC phosphopeptide, fluorescence polarization. Potency, µM, most hits filed as inhibitors. actives 2.8% (n = 360,000); also: series mostly up to about 57 µM; nearly all actives have a fitted effect of over 65% in size
TbPYK inh: confirmation of Trypanosoma brucei pyruvate kinase inhibitors | recombinant TbPYK, Kinase-Glo ATP luminescence | shares compounds with PLK1 PBD block | Potency, µM (top dose mostly 76.9 µM), most hits filed as inhibitors | actives 67% (n = 890); also: nearly all actives have a fitted effect of over 70% in size
TbPYK orthogonal: TbPYK inhibition, orthogonal confirmation. shares compounds with PLK1 PBD block. recombinant TbPYK, ADP-Glo luminescence, 60 min. Potency, µM (top dose mostly 76.9 µM), actives largely listed as inhibitors. actives 62% (n = 890); also: nearly all actives have a fitted effect of over 75% in size
A number is an active result; - = inactive; ? = inconclusive; . = not tested or not shown; [ ] = another dose, or the depositor's remark. This is a sample that favours compounds with a hit; in the whole collection about 6% have one here. Calls follow the shape of the dose curve; as a rule, active = well fitted curve in the direction sought with a large enough effect; inconclusive = small, poorly fitted or top-dose-only effect, or another doubt; inactive = no such curve, though single readings can be large; an effect the other way counts as inactive or inconclusive.

SMILES	Sfp PPTase inh	Tau FP inhib	Tau fluor cs	VDR inhibitor	Tau ThT inhib	PLK1 PBD block	TbPYK inh	TbPYK orthogonal
COc1ccc(N(CC(=O)Nc2ccccc2F)S(=O)(=O)c2ccc(OC)c(OC)c2)cc1	-	.	.	-	.	-	.	.
CCCCNC(=O)c1ccccc1Cl	-	-	-	-	-	-	.	.
Oc1ccc(-c2csc(Nc3ncccn3)n2)cc1	-	-	-	-	?	-	.	.
Cc1ccc(/C=C/C(=O)NCCc2cccc(Cl)c2)o1	20µM	.	.	79µM	.	30µM	3.5µM	4µM
COc1ccc(OC)c(C2NC(=O)c3sc(=S)n(-c4ccccc4)c3N2)c1 (stereo not given)	?	-	-	89µM	-	?	2µM	2.5µM
COC(=O)COc1ccc(/C=C2/NC(=O)N(CC(=O)OC)C2=O)cc1	-	-	-	-	-	-	.	.
CCc1ccc(NC(=O)NCC2CCN(c3ccc(OC)cc3)C2)cc1 (stereo not given)	-	-	?	-	?	-	?	-
Cc1ccc(/C=C/C(=O)NC2CCCCCCC2)o1	-	?	-	?	?	24µM	?	?
COc1cc(NC(=O)CC(C)n2ccnc2)cc(OC)c1 (stereo not given)	-	.	.	-	.	-	.	.
O=C(CN1C(=O)c2cccc3cccc1c23)NCc1cccnc1	-	-	-	-	-	-	.	.
O=C(NCc1ccccc1)c1ccc2nc(-c3ccco3)c(-c3ccco3)nc2c1	7.1µM	?	?	40µM	14µM	7.5µM	18µM	18µM
CCc1ccccc1N1CSC2=C(C#N)C(c3ccccc3F)CC(=O)N2C1 (stereo not given)	1.1µM	?	-	?	28µM	19µM	1.1µM	1.8µM
CN(CCCn1ccc(NC(=O)OCc2ccccc2)nc1=O)Cc1ccco1	.	.	.	.	.	-	.	.
O=C(C=Cc1ccco1)c1ccc([N+](=O)[O-])cc1	.	.	.	?	.	-	.	.
C1=CC2c3ccccc3NC(c3ccncc3)C2C1 (stereo not given)	32µM	?	?	?	22µM	?	18µM	16µM
c1ccc(C[n+]2csc3ccccc32)cc1	18µM	-	-	40µM	?	3.8µM	?	14µM
CCC(CC)C(=O)Nc1nnc(S(=O)(=O)N2CCc3ccccc32)s1	-	-	-	-	?	-	.	.
CSC1=NS(=O)(=O)c2c(C)nn(C)c2S1	6.3µM	?	-	25µM	16µM	21µM	4µM	3.5µM
CC(C)(C)NC(=O)C(c1cc2ccccc2o1)n1c(=O)c(-c2ccco2)nc2ccccc21 (stereo not given)	.	.	.	.	.	-	.	.
Cn1ncc(Br)c1C(=O)NC(=S)N1CCN(c2ccccn2)CC1	-	-	-	-	-	-	28µM	32µM
O=C(O)CC(C(=O)O)N1C(=O)/C(=C/C=C/c2ccco2)SC1=S (stereo not given)	22µM	?	-	-	13µM	2.4µM	?	?
CC(=O)c1ccc(NC(=O)CSc2nnc(-c3ccco3)c(-c3ccco3)n2)cc1	8.9µM	8.9µM	?	22µM	4µM	13µM	28µM	32µM
O=C(NN=Cc1ccccc1O)C(O)(c1ccccc1)c1ccccc1	.	.	.	-	.	-	.	.
COc1ccc(CCNC(=O)/C=C/c2ccco2)cc1	-	.	.	89µM	.	-	?	?
COc1cccc(CNC(=O)C2CCCN(S(=O)(=O)c3cn(C)cn3)C2)c1 (stereo not given)	.	-	-	-	-	.	.	.
SMILES	Sfp PPTase inh	Tau FP inhib	Tau fluor cs	VDR inhibitor	Tau ThT inhib	PLK1 PBD block	TbPYK inh	TbPYK orthogonal
CC(=S)/C=C1\Sc2ccccc2N1C	45µM	-	-	?	14µM	27µM	?	14µM
CS(=O)(=O)N1CCN(c2ccc([N+](=O)[O-])cc2C(F)(F)F)CC1	-	-	-	?	-	-	?	?
CC(C)c1ccc(OCC(=O)Nc2ccc(S(=O)(=O)Nc3ncccn3)cc2)cc1	.	-	-	-	-	.	.	.
O=C(CN1CCN(c2ccc(O)cc2)CC1)Nc1ccccc1C(=O)NCCc1ccccc1	.	.	.	-	.	-	2.5µM	5µM
Cc1ccc(/C=C/C(=O)NCC2COc3ccccc3O2)o1 (stereo not given)	6.3µM	-	-	?	?	?	25µM	22µM
Cc1ccc(/C=C/C(=O)NCc2ccc(S(N)(=O)=O)cc2)o1	3.5µM	?	-	89µM	25µM	27µM	6.3µM	1.6µM
O=C1N=C(c2ccccc2)S/C1=C\c1cccs1	35µM	?	?	?	7.9µM	24µM	4.5µM	6.3µM
O=C(CSc1nc2ccsc2c(=O)n1Cc1ccccc1Cl)NCc1ccc(F)cc1	.	-	-	-	-	.	.	.
CCc1ccccc1NS(=O)(=O)c1ccc2c(c1)CCCN2C(=O)C1CCC1	.	-	-	-	?	.	.	.
Cc1cc(C)nc(SC2=CS(=O)(=O)c3ccccc32)n1	-	-	-	-	?	-	.	.
O=C(CSc1nnc(-c2ccco2)c(-c2ccco2)n1)c1ccccc1	-	-	-[2.34 µM]	?	-	17µM	14µM	20µM
COC(=O)c1cc2c(ccn2-c2ccc(F)cc2)n1Cc1ccc(OC)cc1	-	-	-	-	-	-	.	.
Nc1nc(C2CC(=O)OC23CCCCC3)cs1 (stereo not given)	-	-	-	-	-	-	.	.
COc1ccc(/C=C2/NC(=O)N(Cc3ccccc3F)C2=O)cc1OC	-	-	-	-	-	-	.	.
CC(=O)Nc1cccc(NC(=O)CN2C(=O)CCSc3ccccc32)c1	.	-	-	-	-	.	.	.
O=[N+]([O-])c1cc(-c2ccccc2)cc([N+](=O)[O-])c1O	.	.	.	-	.	?	.	.
CC1Sc2ccc(C(=O)O)cc2NC1=O (stereo not given)	-	-	-	-	-	-	.	.
COc1ccc(Cn2c(=S)[nH]c3ccsc3c2=O)cc1	-	-	-	-	-	-	5µM	5.6µM
COc1ccc(OCC(=O)Nc2ccc(C(=O)Nc3ccccc3C(=O)O)cc2)cc1	-	.	.	-	.	-	.	.
C=C(C)CN=C1SC(C(=O)Nc2sc3c(c2C(=O)OC)CCC3)C(N)=C1C(N)=O (stereo not given)	?	-	?	-	?	-	.	.
